Screens deposited in PubChem by National Center for Advancing Translational Sciences (NCATS).
Shown are actives, neighbours in structure and some others; about 11% of the full set was active somewhere.
JMJD2A Tudor: blocks the human JMJD2A Tudor domain. AlphaScreen JMJD2A-Tudor / H3K4me3 peptide binding. AID 504339. 4.4% of 390,000 active. O75164. Potency, µM (titrated, usually from 114 µM), inactives show at the highest dose activity change, negative = inhibition, usual class: inhibitors; note: potency is the fitted concentration of half-maximal effect; % is set by controls: 0 for no effect and ±100 for the full control effect; nearly all actives have a fitted effect of over 50% in size
L3MBTL1 inh: blocks human L3MBTL1 | Q9Y468 | AlphaScreen L3MBTL1–H3K9me1 peptide binding | Potency, µM (titrated, usually from 57.1 µM), for inactives: top-dose activity, negative = inhibition, usual class: inhibitors | 0.66% of 230,000 active | AID 485360; note: potency is the fitted concentration of half-maximal effect; % is set by controls: 0 for no effect and ±100 for the full control effect; nearly all actives have a fitted effect of over 60% in size
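Displacement of a biotinylated histone H3(1-15) peptide monomethylated at Lys9 (75 nM) from L3MBTL1 (50 nM) was measured by AlphaScreen after a 30 min room-temperature compound incubation; cefsulodin titration served as intraplate control.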
HP1b chromo inh: inhibitors of HP1-beta chromodomain binding to methylated histone tails; P83916; AID 540317; Potency, µM (series often up to 114 µM), inactives show top-dose activity change, negative = inhibition, actives largely listed as inhibitors; AlphaScreen HP1-beta / biotin-H3K9me3 peptide binding; 0.56% of 390,000 active; note: potency is the fitted concentration of half-maximal effect; nearly all actives have a fitted effect of over 70% in size
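HP1-beta protein (50 nM final) preincubated 30 min at room temperature with biotinylated H3(1-18)K9me3 peptide (50 nM) in PBS pH 7.4, 0.01% Tween-20, then compound added for 30 min. AlphaScreen streptavidin donor/nickel chelate acceptor beads (10 ug/mL final), 30 min dark, luminescence read.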
BAZ2B inh: inhibitors of human BAZ2B bromodomain. AID 504333. 4.4% of 360,000 active. AlphaScreen BAZ2B-H3K14Ac peptide displacement. Q9UIF8. Potency, µM (series often up to 114 µM), for the others: at the top dose activity change, negative = inhibition, usual class: inhibitors; note: potency is the fitted concentration of half-maximal effect; % is set by controls: 0 for no effect and ±100 for the full control effect; nearly all actives have a fitted effect of over 60% in size
Target sequence (Q9UIF8 whole entry, looked up): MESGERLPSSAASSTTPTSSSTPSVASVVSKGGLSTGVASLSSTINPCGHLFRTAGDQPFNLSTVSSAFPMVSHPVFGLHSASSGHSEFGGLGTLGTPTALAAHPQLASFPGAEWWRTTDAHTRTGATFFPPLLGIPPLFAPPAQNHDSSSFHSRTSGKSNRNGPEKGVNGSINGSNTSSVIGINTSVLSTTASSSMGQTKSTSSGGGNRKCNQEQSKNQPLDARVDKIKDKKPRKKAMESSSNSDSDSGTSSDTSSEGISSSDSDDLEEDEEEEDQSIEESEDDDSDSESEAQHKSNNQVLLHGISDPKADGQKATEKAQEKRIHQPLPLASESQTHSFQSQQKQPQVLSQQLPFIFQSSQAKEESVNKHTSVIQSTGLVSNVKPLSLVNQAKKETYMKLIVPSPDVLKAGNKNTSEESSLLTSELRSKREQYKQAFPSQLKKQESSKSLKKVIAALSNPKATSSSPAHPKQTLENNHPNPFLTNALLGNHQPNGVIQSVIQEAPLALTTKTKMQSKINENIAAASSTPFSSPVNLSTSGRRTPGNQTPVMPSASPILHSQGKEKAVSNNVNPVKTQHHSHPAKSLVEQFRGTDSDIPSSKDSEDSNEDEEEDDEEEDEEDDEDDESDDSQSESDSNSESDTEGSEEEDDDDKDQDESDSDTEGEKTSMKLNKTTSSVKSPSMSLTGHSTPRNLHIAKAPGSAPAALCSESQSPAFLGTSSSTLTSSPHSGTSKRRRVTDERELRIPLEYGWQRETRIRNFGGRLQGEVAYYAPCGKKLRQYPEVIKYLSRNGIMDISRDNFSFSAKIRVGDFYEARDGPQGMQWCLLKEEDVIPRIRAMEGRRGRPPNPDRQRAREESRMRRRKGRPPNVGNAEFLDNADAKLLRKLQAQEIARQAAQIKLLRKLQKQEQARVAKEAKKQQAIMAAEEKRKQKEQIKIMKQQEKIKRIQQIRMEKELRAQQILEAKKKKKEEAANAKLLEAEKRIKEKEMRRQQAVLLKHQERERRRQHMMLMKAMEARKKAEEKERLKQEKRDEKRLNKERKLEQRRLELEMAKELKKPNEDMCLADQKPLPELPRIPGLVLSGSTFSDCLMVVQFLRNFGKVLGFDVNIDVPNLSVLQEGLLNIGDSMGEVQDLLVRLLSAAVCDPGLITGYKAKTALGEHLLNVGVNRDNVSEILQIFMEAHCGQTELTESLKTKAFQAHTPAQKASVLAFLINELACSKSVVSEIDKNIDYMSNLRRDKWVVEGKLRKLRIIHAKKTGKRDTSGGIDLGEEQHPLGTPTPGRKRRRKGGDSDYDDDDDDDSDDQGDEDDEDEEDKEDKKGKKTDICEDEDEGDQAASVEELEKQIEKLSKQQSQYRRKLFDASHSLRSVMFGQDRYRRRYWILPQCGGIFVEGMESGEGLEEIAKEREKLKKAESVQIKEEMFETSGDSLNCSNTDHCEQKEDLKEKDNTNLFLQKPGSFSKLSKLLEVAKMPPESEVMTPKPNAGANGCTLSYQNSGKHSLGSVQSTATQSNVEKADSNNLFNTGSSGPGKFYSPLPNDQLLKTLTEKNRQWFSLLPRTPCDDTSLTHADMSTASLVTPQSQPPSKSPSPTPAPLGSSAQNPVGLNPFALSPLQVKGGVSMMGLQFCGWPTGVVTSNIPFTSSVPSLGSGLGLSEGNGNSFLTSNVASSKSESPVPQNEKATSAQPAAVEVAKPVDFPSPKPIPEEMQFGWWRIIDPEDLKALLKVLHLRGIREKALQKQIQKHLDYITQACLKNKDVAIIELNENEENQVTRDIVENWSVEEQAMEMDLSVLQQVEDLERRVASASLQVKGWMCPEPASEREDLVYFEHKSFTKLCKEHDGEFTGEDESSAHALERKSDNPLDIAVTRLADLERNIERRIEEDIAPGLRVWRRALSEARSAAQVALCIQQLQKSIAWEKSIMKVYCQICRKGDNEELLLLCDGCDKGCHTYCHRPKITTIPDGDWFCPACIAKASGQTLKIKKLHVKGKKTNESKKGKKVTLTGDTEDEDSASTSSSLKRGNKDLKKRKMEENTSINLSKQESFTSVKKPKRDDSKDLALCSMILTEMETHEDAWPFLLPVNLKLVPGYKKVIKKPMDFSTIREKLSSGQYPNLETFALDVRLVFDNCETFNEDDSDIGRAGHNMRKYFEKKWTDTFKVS
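Inhibition is scored as reduced AlphaScreen emission. The BAZ2B/b-H3(5-23)K14Ac complex (50 nM each) in PBS pH 7.4, 0.01% Tween-20 meets compound (up to 110 uM) for 30 min at RT before bead addition.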
PI5P4Ka inh: blocks human PI5P4K alpha kinase activity; PI5P4Kalpha enzyme, ADP-Glo luminescence, 60 min; active compounds read low; max response, %; 1.2% of 330,000 active; AID 652105; active = max response of -50% or lower; inconclusive = between -30% and -50%; inactive = -30% or higher; note: value at the top dose of about 77 µM; % is set by controls: 0 for no effect and ±100 for the full control effect
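Single end-point luminescence (ADP-Glo) quantified ADP from PI5P4Kalpha turnover; ATP 5 microM final, 1 h at RT, 0.1% CHAPS and 0.28 mM EGTA in HEPES pH 7.4.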
G9a block: G9a (human) methyltransferase inhibition; G9a H3K9 monomethylation, AlphaScreen, 2 h; 8.8% of 350,000 active; Potency, µM (highest dose often 102 µM), inactives show at the top dose activity, negative = inhibition, actives largely listed as inhibitors; note: potency is the fitted concentration of half-maximal effect; % is set by controls: 0 for no effect and ±100 for the full control effect; nearly all actives have a fitted effect of over 75% in size
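Methyltransferase reactions run at room temperature for 2 h (20 nM enzyme, 500 nM biotin-H3K9 peptide, 20 uM SAM) after a 15 min compound preincubation; product detected by AlphaScreen beads and anti-H3K9me1 antibody.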
Active calls of the source: *; ? = inconclusive; nt = no result shown; ! = not active in a repeat; [ ] = another dose, or the depositor's remark. Unless noted, calls come from the whole dose curve; as a rule, active = well fitted inhibition curve with a large enough effect; inconclusive = small, poorly fitted or top-dose-only effect; inactive = no such curve, though single readings can be large or run the other way.

SMILES	JMJD2A Tudor	L3MBTL1 inh	HP1b chromo inh	BAZ2B inh	PI5P4Ka inh	G9a block
O=C(Nc1cc(Cl)ccc1-n1cncn1)c1cc(F)cc(F)c1	-4.6%	1.0%	11.8%	8.6%	4.1	50.1µM*
COc1cc(C(=O)NC(=S)NNC(=O)c2ccc3c(c2)OCO3)cc(OC)c1OC	-13.4%	nt	8.7%	-4.9%	-19.0	35.5µM*
CN1CCN(CCCNC(=O)c2ccc(/C=C3/Sc4ccccc4N(Cc4cccc(Cl)c4)C3=O)cc2)CC1	?	nt	-13.6%	?	-2.7	39.8µM*
COc1ccc(C2Nc3ccccc3C(=O)N2Cc2ccco2)cc1COc1c(C)cccc1C (stereo not given)	?	nt	38.2%	nt	nt	nt
CC(C)OCC(O)CN1CCN(CCN2C(=O)c3cccc4cccc(c34)C2=O)CC1 (stereo not given)	-24.5%	nt	24.4%	-19.2%[57.1 µM]	-1.4	?
CCOC(=O)CNC(=O)c1cc2c(=O)n(CC)c3ccccc3c2s1	-14.1%	nt	21.7%	-2.5%	nt	7.9%[59 µM]
COc1ccc(C(=O)CN2CCN(c3ccc(Cl)cc3)CC2)cc1OC	-28.6%	nt	19.4%	-37.8%	-1.1	22.4µM*
CCc1ccccc1NC(=O)C(=O)NCCCN1CCOCC1	-10.0%	nt	31.3%	2.4%	nt	-40.9%[59 µM]
CC(C[N+](C)(C)C)OC(=O)C1(c2ccccc2)CCCC1 (stereo not given)	-6.6%	-7.8%	4.7%	-31.8%	0.4	-39.1%[12.7 µM]
CC(C)(C)c1nc2ccccc2[nH]1	79.4µM*	nt	-4.0%	-8.5%	-12.7	?
COc1cc(NC(=O)Cn2nc(C(F)(F)F)c3c2CCCC3)c(OC)cc1Cl	2.7%	nt	29.4%	-2.1%	nt	6.3%[59 µM]
O=C(CCNC(=O)c1ccc([N+](=O)[O-])cc1)Nc1cccc(S(=O)(=O)N2CCCCCC2)c1	-29.2%	-4.9%	3.8%	56.2µM*	3.0	-8.1%[2.33 µM]
COC(=O)C1=C(C)N(c2ccc(OC)c(OC)c2)C(=O)/C1=C\c1cccs1	-27.0%	-15.5%	16.9%	-34.3%	-9.7	?
O=C(COC(=O)c1cnc(Cl)c(Cl)c1)NCc1cccs1	22.4µM*	6.2%	-2.7%	3.9%	-26.3	25.4%[0.0925 µM]
COc1ccc(S(=O)(=O)Nc2c(C(=O)O)[nH]c3ccccc23)c(OC)c1	?	-1.0%	8.5%	?	3.1	39.8µM*
CO[C@H]1/C=C/O[C@@]2(C)Oc3c(C)c(O)c4c(O)c(c(/C=N/N5CCN(C)CC5)c(O)c4c3C2=O)NC(=O)/C(C)=C\C=C\[C@H](C)[C@H](O)[C@@H](C)[C@@H](O)[C@@H](C)[C@H](OC(C)=O)[C@@H]1C	nt	nt	nt	nt	nt	20µM*
Cc1ccc(-c2n[nH]c(=S)n2/N=C\c2ccco2)cc1	25.1µM*	0.6%	7.5%	-8.8%	-0.1	0.891µM*
CN(C)c1ccc(/C=N/NC(=O)c2ccccn2)cc1	-24.9%	0.5%	8.7%	?	-27.3	nt
COc1cc(OC)c(C(=O)NCc2nc(-c3ccccc3)no2)cc1OC	-24.7%	nt	2.0%	-4.6%	nt	4.6%[59 µM]
C=CCn1c(=S)[nH]c2sccc2c1=O	?	18.1%	15.2%	3.5%	-21.0	12.6µM*
COC(=O)c1c(Cl)c2n3ccccc3c(C)c(-c3ccccc3)c-2c1C(=O)OC	?	?	?	?	-8.6	8.91µM*
CCCCc1nc2sc3c(=O)[nH]c(=S)[nH]c3c2c2c1CCC2	20µM*	nt	38.8%	nt	-2.6	nt
CCC/C=C1/CCCOC(C(=O)NCc2ccccn2)(C(F)(F)F)C1 (stereo not given)	4.3%	nt	34.3%	nt	0.4	nt
COc1ccc(CCN2C(=O)CC(Nc3ccc(N4CCOCC4)cc3)C2=O)cc1OC (stereo not given)	?	nt	-9.6%	44.7µM*	-5.3	14.1µM*
COc1ccc2cc(S(=O)(=O)c3ccccc3F)c(=O)oc2c1	-9.4%	nt	18.0%	-9.7%	nt	-24.8%[59 µM]
SMILES	JMJD2A Tudor	L3MBTL1 inh	HP1b chromo inh	BAZ2B inh	PI5P4Ka inh	G9a block
Cc1ccc(S(=O)(=O)Cn2nnnc2C(C(C)C)N2CCc3ccccc3C2)cc1 (stereo not given)	28.2µM*	-9.8%	3.0%	?	nt	?
COc1ccc2c(c1)CC(C(=O)NCc1ccc(F)cc1)CO2 (stereo not given)	-0.6%	nt	18.5%[57 µM]	3.2%	nt	-0.7%[59 µM]
CCC(=O)N1c2ccccc2CC1C(=O)NCc1ccc(CC)cc1 (stereo not given)	8.9%	nt	34.1%	-11.8%	nt	-1.6%[12.7 µM]
Cc1ccccc1NCc1ccc([N+](=O)[O-])s1	?	-9.5%	?	50.1µM*	-4.9	nt
COc1ccc(NC(=O)CSC2=Nc3ccccc3C3=NC(CCC(=O)NCc4cccs4)C(=O)N23)cc1 (stereo not given)	-11.7%	nt	19.3%	-11.9%	nt	8.9%[59 µM]
CCC(C)(C)n1nnnc1C(c1ccc(O)cc1)N1CCc2ccccc2C1 (stereo not given)	89.1µM*	-1.1%	?	-35.4%	-10.9	2.51µM*
Cc1ccc2c(c1)-c1nc(-c3ccc4c(c3)NC(=O)CO4)cc(-c3ccc(Cl)cc3)c1CO2	0.0%	nt	33.8%	-15.6%	nt	2.4%[59 µM]
COc1ccc(CNC(=O)Cc2c(C)c3c(cc(C)c4c(C)c(C)oc43)oc2=O)cc1	-13.8%	nt	46.0%	0.0%	nt	-1.3%[59 µM]
CCN1CCN(c2cc(C)c3cc(NC(=O)c4ccc(Br)o4)ccc3n2)CC1	?	-6.5%	6.0%	70.8µM*	0.2	?
CCOC(=O)c1cccc(NC(=O)c2cc(C)nc3c2c(C)nn3-c2ccc(C)cc2)c1	23.4%	nt	90.7%	8.7%	nt	33.0%[59 µM]
CCOc1ccc(C(=O)NN2C(=O)C3C4C=CC(O4)C3C2=O)cc1 (stereo not given)	-11.3%	2.8%	24.6%	2.8%	-7.0	6.31µM*
CCOC(=O)c1cc(OC(=O)c2ccccc2C)n(-c2ccccc2)n1	-5.8%	nt	47.1%	-16.8%	nt	15.7%[59 µM]
COc1cc(C2C(C#N)=C(N)Oc3cc(N(C)C)ccc32)cc2c1OCO2 (stereo not given)	50.1µM*	-0.4%	?	44.7µM*	nt	?
COc1ccccc1CNC(=O)C(Cc1ccccc1)NS(=O)(=O)c1ccc2c(c1)CCN2C(C)=O (stereo not given)	-4.7%	nt	28.4%	nt	nt	0.0%[59 µM]
CCOC(=O)c1cc(-c2ccccc2)n(CCC(=O)NCCc2ccc(C)cc2)c1C	-26.9%	nt	-24.1%	-20.0%	nt	?
O=C(CSCCO)Nc1cccc2ccccc12	0.8%	nt	37.6%	11.5%	1.4	50.1µM*
Cc1noc(C)c1C(=O)N1CCC2(CCN(Cc3ccc(C#N)cc3)CC2)CC1	nt	nt	nt	nt	nt	30.9%[12.7 µM]
CCOC(=O)C1CCCN(Cc2cc(=O)oc3cc(C)c(C)cc23)C1 (stereo not given)	8.3%	-0.4%	42.2%	0.6%	-2.3	?
O=C(COc1ccccc1)Nc1ccc(S(=O)(=O)NCc2ccco2)cc1	50.1µM*	-10.9%	-15.5%	?	?	50.1µM*
Cc1ccc(OCc2cc(C(=O)N3CC4C[C@@H]5CC3C[C@H](C4)C5)no2)cc1C	-4.1%	nt	25.6%	7.2%	5.4	34.1%
Cc1csc(N=Nc2ccc(N(C)C)cc2)[n+]1[O-]	nt	nt	nt	nt	-55.5*	nt
O=c1/c(=C\c2cccn2-c2ccccc2)sc2nc3ccccc3n12	-5.3%	-7.4%	22.1%	1.4%	-11.3	?
O=C(CCS(=O)(=O)c1ccccc1Cl)NCc1ccc(F)cc1	-6.1%	-4.3%	65.9%	21.3%	0.0	50.1µM*
CNC(=O)/C(C#N)=C/c1cn(CC(=O)OC)c2ccccc12	-15.7%	-3.1%	23.0%	-24.4%	0.0	3.8%
COc1cc(NS(=O)(=O)c2ccc(C(=O)O)cc2)c2nc(C)ccc2c1	-6.8%	nt	46.3%	nt	nt	nt
